Experiment [1] in a line: qHTS assay to identify small molecule antagonists of the vitamin D receptor (VDR) signaling pathway - cell viability counter screen (AID 743225). Also: nearly all actives have a fitted effect of over 50% in size. Also: potency is read from the fitted curve at half-maximal effect. In a few lines: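 Cytotoxicity toward the VDR-bla HEK 293T line was scored by ATP-based CellTiter-Glo luminescence, read in the wells already used for the beta-lactamase readout after 16 h compound treatment under 3 nM 1-alpha,25-dihydroxyvitamin D3 stimulation.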
A general note: qHTS replaces the single test concentration by a dilution series.

Experiment [2] is described as follows: qHTS assay to identify small molecule agonists of the NFkB signaling pathway (AID 1159509; active = well fitted curve in the direction sought with a large enough effect in the signal ratio in the repeat runs, not every such curve was filed as active; the % refers to the signal ratio; also: series mostly up to about 61 µM; % is scaled to controls: 0 for no effect and ±100 for the full control effect). A digest of the protocol: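 Pathway activation was measured in ME-180 cells stably expressing beta-lactamase under NF-kB response element control. Substrate cleavage was read as the 460/530 nm emission shift after 5 hr compound incubation.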
The nature of experiment [3]: qHTS assay to identify small molecule agonists of the NFkB signaling pathway - cell viability counter screen (AID 1159515; calls by dose curve; also: series mostly up to about 61 µM; % is scaled to controls: 0 for no effect and ±100 for the full control effect; nearly all actives have a fitted effect of over 55% in size). In a few lines:
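Read by CellTiter-Glo luminescence (30 min, room temperature) in the wells also used for the beta-lactamase FRET read. ME-180 NFkB-bla cells at 2,000 per well were plated overnight, then exposed to compound for 5 hr at 37 C.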

Experiment [4] deals with Nuclear receptor ROR-gamma (Homo sapiens) (UniProt P51449). The experiment can be described thus: qHTS assay to identify small molecule antagonists of the retinoid-related orphan receptor gamma (ROR-gamma) signaling pathway (AID 1159521; also: nearly all actives have a fitted effect of over 50% in size; also: potency is read from the fitted curve at half-maximal effect). A digest of the protocol:
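Readout: ONE-Glo luciferase luminescence, 30 min at room temperature. System: Tet-on RORγ CHO, RORE-LUC. Sequence: compound 2 h, doxycycline 1 uM final, 16 h at 37 C.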

Experiment [5] is described as follows: qHTS assay to identify small molecule agonists of the AP-1 signaling pathway - cell viability counter screen (AID 1159525; calls by dose curve; also: nearly all actives have a fitted effect of over 55% in size). A digest of the protocol:
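Each titration point was normalised to DMSO and tetra n-octyl ammonium bromide controls. The read was Cell Titer Glo luminescence after 30 min at RT, following 5 h compound exposure of ME-180 AP-1-bla cells at 37 °C.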

Experiment [6] is described as follows: qHTS assay to identify small molecule agonists of the RXR signaling pathway - cell viability counter screen (AID 1159529). Also: series mostly up to about 77 µM; % is scaled to controls: 0 for no effect and ±100 for the full control effect; nearly all actives have a fitted effect of over 50% in size. A digest of the protocol: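 Tox21 10K compounds were tested for cytotoxicity against GeneBLAzer RXR-alpha HEK 293T cells grown in 2% charcoal-stripped FBS. Exposure lasted 16 hr at 37 C, 5% CO2; viability read by CellTiter-Glo luminescence.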

A short description of experiment [7]: qHTS assay to identify small molecule antagonists of the retinoid acid receptor (RAR) signaling pathway - cell viability counter screen (AID 1159551). Also: % is scaled to controls: 0 for no effect and ±100 for the full control effect; nearly all actives have a fitted effect of over 35% in size. In a few lines: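 Cytotoxicity counter screen: ATP content quantified by CellTiter-Glo luminescence in C3RL4 cells treated 6 hr at 37 C with compound and retinol (1 uM final). Cells plated at 1,000/well and cultured overnight before dosing.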

Experiment [8] in a line: qHTS assay to identify small molecule agonists of the retinoic acid receptor (RAR) signaling pathway (AID 1159553). Also: potency is read from the fitted curve at half-maximal effect. In a few lines: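 Luminescence was measured 30 min after luciferase reagent addition at room temperature. Before that, C3RL4 reporter cells (1,000 per well, plated overnight) were treated with compound for 6 hr at 37 C and 5% CO2.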
Experiment [9] is described as follows: qHTS assay to identify small molecule agonists of the vitamin D receptor (VDR) signaling pathway - cell viability counter screen (AID 743224). Also: nearly all actives have a fitted effect of over 50% in size. Also: potency is read from the fitted curve at half-maximal effect. A digest of the protocol:
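Counter screen run in the same wells as the VDR-bla reporter assay: CellTiter-Glo luminescence, 30 min at room temperature, after 16 h compound treatment at 37C of cells pre-plated for 4 h.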

Experiment [10] is described as follows: qHTS assay to identify small molecule agonists of the AP-1 signaling pathway (AID 1159526; calls by dose curve; also: % is scaled to controls: 0 for no effect and ±100 for the full control effect).
A short description of experiment [11]: qHTS assay to identify small molecule agonists of the endoplasmic reticulum stress response signaling pathway (AID 1159516; active = well fitted activation curve with a large enough effect in the signal ratio in the repeat runs, not every such curve was filed as active; the % refers to the signal ratio; also: % is scaled to controls: 0 for no effect and ±100 for the full control effect). A digest of the protocol:
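Ratiometric FRET readout (405 nm excitation; 460 and 530 nm emission) of a beta-lactamase gene driven by the ER stress response element, after 2 hr substrate loading. HeLa ESRE-bla cells were seeded overnight and treated with compounds for only 5 hr at 37 C.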

The nature of experiment [12]: qHTS assay to identify small molecule agonists of the endoplasmic reticulum stress response signaling pathway - cell viability counter screen (AID 1159517; calls by dose curve). A digest of the protocol: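 Cpd-treated ESRE-bla HeLa (5 hr, 37 C) → LiveBLAzer 2 hr RT → CellTiter-Glo 30 min RT → luminescence.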
Experiment [13] can be described thus: qHTS assay to identify small molecule antagonists of the retinoid-related orphan receptor gamma (ROR-gamma) signaling pathway - cell viability counter screen (AID 1159520). A digest of the protocol:
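Tet-on ROR gamma CHO cells (1,000/well) were plated 4 hr, given compounds in DMSO for 2 hr at 37 C, then induced with 1 uM final doxycycline for 16 hr. Viability was read as ATP by CellTiter-Glo luminescence after 30 min.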

The target in experiment [14] is Retinoic acid receptor RXR-alpha (Homo sapiens) (UniProt P19793). Nature of the experiment: qHTS assay to identify small molecule agonists of the RXR signaling pathway (AID 1159527; calls by dose curve; also: nearly all actives have a fitted effect of over 35% in size; also: potency is read from the fitted curve at half-maximal effect). A digest of the protocol: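 Reporter activation is measured as beta-lactamase activity via FRET substrate cleavage (emission 460/530 nm) in HEK 293T cells expressing an RXR-alpha-driven bla construct, following 16 hr compound exposure at 37 C.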

Experiment [15] can be described thus: qHTS assay to identify small molecule antagonists of the retinoic acid receptor (RAR) signaling pathway (AID 1159552; also: nearly all actives have a fitted effect of over 50% in size; also: potency is read from the fitted curve at half-maximal effect). A digest of the protocol:
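Overnight-plated C3RL4 reporter cells get compound, then retinol to 1 uM final; plates sit 6 hr at 37 C, 5% CO2. A luciferase reagent is added and light output recorded after 30 min at room temperature.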

Experiment [16] in a line: qHTS assay to identify small molecule antagonists of the estrogen related receptor (ERR) signaling pathway - cell viability counter screen (AID 1224818). Also: series mostly up to about 46 µM; % is scaled to controls: 0 for no effect and ±100 for the full control effect. In a few lines: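 Cytotoxicity counter screen: fluorescence from CellTiter-Fluor, added after 17.5 h compound exposure at 37 C and read 30 min later. ERR cell line seeded at 2,000 cells/well, preincubated 6 h before dosing.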

Experiment [17] is described as follows: qHTS assay to identify small molecule antagonists of the estrogen related receptor (ERR) signaling pathway (AID 1224819). A digest of the protocol: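 LOPAC library screened for antagonism as reduced One-Glo luminescence in ERR reporter cells (2,000/well). Compounds were added after 6 h pre-incubation and left 18 h at 37C; reading followed a 30 min room-temperature reagent step.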

Experiment [18] can be described thus: qHTS assay to identify small molecule agonists of the estrogen related receptor (ERR) signaling pathway (AID 1224820). Also: % is scaled to controls: 0 for no effect and ±100 for the full control effect. A digest of the protocol: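 An ERR cell line provided by NTP was seeded at 2,000 cells per well and allowed to settle for 6 h before compounds in DMSO were added. After 18 h at 37 C, luciferase activity was measured by One-Glo luminescence.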

The test system of experiment [19] is estrogen-related receptor alpha (ERRalpha) with PGC-1alpha coactivator, human. The experiment can be described thus: qHTS assay to identify small molecule antagonists of the estrogen related receptor signaling pathway with the pleiotropic PPARgamma coactivator (PGC) (AID 1224821; calls by dose curve). A digest of the protocol: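 A PGC/ERR cell line supplied by NTP is seeded, allowed 6 h at 37 C, and treated with test compounds in DMSO for 18 h. Signal is then measured as luciferase luminescence using One-Glo.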

Experiment [20] in a line: qHTS assay to identify small molecule antagonists of the estrogen related receptor signaling pathway with the pleiotropic PPARgamma coactivator (PGC) cell viability counter screen (AID 1224822). In a few lines: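 Viability counter-screen read by fluorescence intensity after 30 min with CellTiter-Fluor at 37 C; PGC/ERR reporter cells were exposed to compounds for 17.5 h at 37 C following a 6 h preincubation.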

The structures appear in SMILES notation. Results filed as inconclusive are left out. Values without a mark were called inactive. Activity calls are given as the source filed them. Unless noted, calls follow the shape of the dose curve; as a rule, active = well fitted curve in the direction sought with a large enough effect in the repeat runs; inconclusive = weak or mixed curves; inactive = no such curve, though single readings can be large; an effect the other way counts as inactive or inconclusive.

Sequence of Retinoic acid receptor RXR-alpha (Homo sapiens) (P19793 whole entry, looked up): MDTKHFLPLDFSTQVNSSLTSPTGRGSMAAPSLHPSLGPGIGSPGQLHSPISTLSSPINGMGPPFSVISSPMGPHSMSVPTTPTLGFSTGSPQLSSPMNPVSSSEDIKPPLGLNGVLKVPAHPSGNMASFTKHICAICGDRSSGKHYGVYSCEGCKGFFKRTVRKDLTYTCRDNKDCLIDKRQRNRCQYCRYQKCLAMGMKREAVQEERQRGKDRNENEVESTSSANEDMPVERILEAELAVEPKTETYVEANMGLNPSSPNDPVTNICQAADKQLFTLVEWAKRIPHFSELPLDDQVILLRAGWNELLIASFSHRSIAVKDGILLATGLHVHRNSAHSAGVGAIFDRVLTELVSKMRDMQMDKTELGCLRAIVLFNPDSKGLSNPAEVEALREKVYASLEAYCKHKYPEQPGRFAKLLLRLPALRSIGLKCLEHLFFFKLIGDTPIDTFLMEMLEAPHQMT

As for `S=C=NCc1ccccc1`, the Potency entry in [1], in [3], in [4], in experiment [5], in experiment [6] and in experiment [7] was “inactive” each time. Besides, in experiment [2], the outcome was inactive. Besides, the Potency in experiment [8] is 69.3 µM (active).

In the case of `O=C(O)C1(c2ccc3c(c2)OC[C@H](Cc2ccc(-c4ccccc4)cc2)[C@H]3O)CCCC1`, the values for the Potency in [9], in experiment [1] and in [4] were 49 µM (active), 49 µM (active) and 54.5 µM (active), respectively. For the same compound, the compound was called inactive in experiment [2] and in experiment [10]. Moreover, the Potency result in experiment [3], in experiment [5], in [7] and in [8] was “inactive” throughout.

For the compound `Clc1ccc(C(OCCN2CCCCC2)c2ccccc2)cc1` (centres undefined), the Potency result in [1], in [12], in experiment [13], in experiment [5] and in experiment [7] was “inactive” each time. In addition, the result in experiment [2] and in [11] was inactive.

Regarding `O=NN1CCNCC1`, the Potency entry in experiment [9], in experiment [13], in [5], in experiment [14], in experiment [6] and in experiment [7] was “inactive” throughout. The Potency result in experiment [8] was “inactive”. Further, the compound was classed as inactive in [2] and in [10].

Take `CC1(C)CCC(Cc2ccc(Cl)cc2)C1(O)Cn1cncn1` (centres undefined): the Potency result in experiment [9] and in experiment [7] was “inactive” in each case. Besides, the result in experiment [2] and in experiment [11] was inactive. For the same compound, the Potency in experiment [4] was 54.5 µM (active).

Regarding `O=S(=O)(O)C(F)(F)C(F)(F)C(F)(F)C(F)(F)F`, the compound was called inactive in [2], in experiment [10], in experiment [16], in [17] and in experiment [18]. The Potency entry in experiment [13], in experiment [4], in [6], in [7], in experiment [8] and in experiment [19] was “inactive” throughout. Moreover, the Potency result in [20] was “inactive”. Further, the Potency in [14] was 6.54 µM (active); in experiment [15], 18.3 µM (active).

Regarding `C=CC(=O)OC(C)(C)C`, the Potency entry in experiment [9], in experiment [1], in experiment [13], in experiment [4], in experiment [5] and in experiment [6] was “inactive” throughout. The Potency result in experiment [7] and in experiment [8] was “inactive” each time. Besides, the compound was called inactive in [2], in experiment [11] and in [10].

`CC(=O)NC1CCSC1=O` (centres undefined): the Potency entry in experiment [9], in experiment [1], in [13], in experiment [4], in [5] and in experiment [14] was “inactive” throughout. Besides, the Potency result in [6], in experiment [7], in [15] and in [8] was “inactive” in each case. Also, the result in experiment [2], in [11] and in [10] was inactive.

Turning to `CO[C@@H]1[C@H](OC(=O)NC(=O)CCl)CC[C@]2(CO2)[C@H]1[C@@]1(C)O[C@@H]1CC=C(C)C`, the Potency result in experiment [9], in [1] and in [8] was “inactive” each time. In addition, the call in experiment [2] was inactive. Further, the activity change, negative = cytotoxicity was -19.4% [at 15.8 µM] in [6] and 2.96% [at 19 µM] in experiment [7]. Also, the activity, negative = inhibition in experiment [15] was 1.57% [at 19 µM].

`C=CCC1([C@H](C)CCC)C(=O)NC(=O)NC1=O`: the Potency entry in experiment [9], in experiment [1], in [13], in experiment [4], in experiment [5] and in experiment [14] was “inactive” each time. The Potency result in experiment [6], in experiment [7] and in experiment [15] was “inactive” throughout. The compound was called inactive in experiment [2] and in experiment [10].

For `OCCCBr`, the Potency result in [9], in experiment [13], in experiment [4], in [5], in [7] and in [8] was “inactive” in each case. Besides, the Potency entry in [19] and in experiment [20] was “inactive” each time. For the same compound, the call in [2], in experiment [16], in experiment [17] and in [18] was inactive.

As for `C=C(C#N)CCC#N`, the Potency entry in [9], in experiment [1], in experiment [13], in experiment [4], in experiment [5] and in experiment [14] was “inactive” each time. Besides, the Potency entry in [6], in experiment [7], in [15] and in experiment [8] was “inactive” each time. The outcome in experiment [2], in [11] and in experiment [10] was inactive.

The record behind these values is PubChem BioAssay (Tox21).
